# Source: PubChem BioAssay
# Dicer inh: inhibitors of Dicer pre-microRNA processing, primary screen, biochemical, cat-ELCCA, chemiluminescence | Endoribonuclease Dicer (Homo sapiens), Q9UPY3 | cat-ELCCA pre-miR-21 Dicer processing; hits give high values | z-score at 25 µM | hit rate 6% among 47,000; in the data active means z-score above about 3, passing the limit was not always enough;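 further: plate controls were vehicle for no effect and no enzyme for full effect; higher signal means more uncleaved substrate so more Dicer inhibition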
# * hit, by the source's call. The entries come from a sample that favours hits as a whole.
SMILES,Dicer inh
CSc1ccc(/C=C/c2nc3n(n2)C=COc2ccccc2-3)cc1,1.1
CCOC(=O)c1cnn2c(C)cc(-c3ccc(F)cc3)nc12,-0.57
CCCn1c(=O)c(C#N)cn(-c2ccc(Cl)cc2)c1=O,2.6
O=C(NCc1ccccc1)NCc1ccccc1,3.6*
O=C(Nc1ncn[nH]1)c1cc2ccccc2o1,4.9*
Cc1ccc(S(=O)(=O)Nc2ccc(-c3cn4cccc(C)c4n3)cc2)cc1,1.7
CCn1cc(C(=O)O)c(=O)c2cc(F)c(N3CCNCC3)cc21,-0.24
O=c1[nH]c2ccc(S(=O)(=O)N3CCOCC3)cc2[nH]c1=O,0.54
Cc1ccnc(SCn2c(=S)sc3ccccc32)n1,-3.7
O=S(=O)(CS(=O)(=O)NCCc1ccc(Cl)cc1)NCCc1ccc(Cl)cc1,0.29
O=C(c1ccncc1)N(c1ccc2oc(=O)sc2c1)S(=O)(=O)c1ccc(F)cc1,3.2*
O=c1cc(CSc2ccc(Cl)cc2)[nH]n1-c1ccccc1,35
CCOc1ccc(S(=O)(=O)n2cc(C)nc2CC)cc1,0.96
O=C1CC(NCC2CCCO2)C(=O)N1c1ccccc1 (configuration not stated),-1.7
Cc1c(C)c(C)c(CS/C(N)=N/N)c(C)c1C,-1.9
C#CCN1C(=O)C(O)(CC(=O)c2ccc(C)cc2C)c2ccccc21 (configuration not stated),1.6
O=C1CC(Cc2ccc(Cl)cc2)C(=O)N1Cc1ccccc1 (configuration not stated),3.3*
CCN(CC)C1=C(C(=O)c2ccccc2)N(CC(N)=O)S(=O)(=O)c2ccccc21,3.1*
COc1ccc(C(=O)c2sc3nc(-c4ccc(OC)cc4)ccc3c2N)cc1,0.01
CCOC(=O)/C(C#N)=C1\CCCc2cc(OC)ccc21,0.05
COc1ccc(O)c(C2=Nc3ccccc3N=C(c3ccco3)C2)c1,2.4
O=C(NCC1CC1)c1ccccc1NS(=O)(=O)c1cc(Cl)c(Oc2ccc([N+](=O)[O-])cc2Cl)c(Cl)c1,3.3*
CCOC(=O)C(O)(NC(=O)c1ccc(Cl)cc1Cl)C(F)(F)F (configuration not stated),0.69
CCOC(=O)C(=NNc1ccccc1Cl)C(=O)OCC,-0.14
COC(=O)Nc1cc(C)n(-c2ccccc2)n1,0.02
SMILES,Dicer inh
O=C(O)c1cc2cccc([N+](=O)[O-])c2[nH]1,132*
O=C(O)CCSc1nnc(-c2cccc(Cl)c2)o1,-1.3
CCOc1ccc(-c2cc(OC(=O)c3ccccc3F)c3c(C)oc(C)c3c(=O)c2)cc1,0.02
c1ccc2c(c1)NC(c1ccc3c(c1)OCCO3)n1cccc1-2 (configuration not stated),2.6
COc1ccc(Nc2cc(C)nc3ccc(OC)cc23)cc1,2.8
CCOC(=O)c1cc(-c2ccc(Cl)cc2)n(-c2ccccc2)c1C,1.9
CCOC(=O)c1ccc2c(c1)[C@@H]1C=CC[C@@H]1[C@H](c1ccc(C(=O)O)cc1)N2,0.06
CN(C)/C=N/N(C)c1ccc([N+](=O)[O-])cn1,0.93
O=C1Nc2ccccc2C1=NCCCN=C1C(=O)Nc2ccccc21,-1.2
Cn1c(SCc2ccc(Cl)cc2)nnc1-c1ccc(OCC(F)(F)F)nc1,-0.55
COC(=O)c1ccsc1NC(=O)CN1c2cccc3cccc(c23)S1(=O)=O,1.9
COC(=O)C1=C(C)NC2=C(C(=O)CC(C)(C)C2)C1c1ccc(C(=O)OC)cc1 (configuration not stated),-0.94
Cc1cc(Br)cnc1N=CNO,0.37
O=C(c1ccc(F)cc1)C1CCNCC1,-0.28
Cn1nc(-c2ccccc2)cc1NC(=O)Nc1ccc(OC(F)(F)F)cc1,-0.35
CCOC(=O)c1[nH]c2ccc(F)cc2c1N,2.5
COc1ccc(C2CC(=O)C3=C(C2)NC(C)=C(C(=O)OC(C)C)C3c2ccc(F)cc2)cc1 (configuration not stated),-0.25
O=C(c1cn(CC(=O)N2CCCCC2)c2ccccc12)C1CC1,1
CCOC(=O)C1CCN(S(=O)(=O)c2ccc(-c3csc(C)n3)s2)CC1,-0.9
CNC(=O)NCc1c(F)cccc1Cl,2.1
Oc1ccc(Cl)c(C(c2c[nH]c3ccccc23)c2c[nH]c3ccccc23)c1,0.64
COc1ccc(Cl)cc1NS(=O)(=O)c1ccc(F)cc1,1.6
Oc1ccc2ccccc2c1N=Nc1cccc(Cl)c1,3.7
CCOC(=O)C(NC(=O)Nc1ccc(Cl)c(Cl)c1)(OCC(F)(F)F)C(F)(F)F (configuration not stated),-0.44
C=CCN1C(=O)C2(/C(=C(/O)c3ccc(F)cc3)C(=O)C(=O)N2CCN2CCOCC2)c2ccccc21 (configuration not stated),4.5*
SMILES,Dicer inh
O=C(COc1cc(Cl)c(Cl)cc1Cl)Nc1cccc(C(F)(F)F)c1,-0.4
CCOC(=O)Cc1c(SC)c2ccccc2n1C,2.1
COc1ccc(C2OCC3(COC(C)=O)C(C)C=C(C)C2C3C)cc1 (configuration not stated),1.2
Cc1ccnc(SCC(=O)n2c(C)c(C)c3ccccc32)n1,3.5*
COC(=O)C1=C(C)NC2=C(C(=O)c3ccccc32)C1c1ccc(OC)c(Cl)c1 (configuration not stated),-1.5
Cc1ccc2c(c1)-c1cc(C)nn1C(c1ccccc1O)N2 (configuration not stated),-0.25
Cc1cc(C(=O)CSc2c(F)c(F)c(C(=O)O)c(F)c2F)ccc1Cl,-0.83
COc1ccc(N=C(NO)c2ccccc2)cc1Cl,3.1*
CC(C)CN=C1NS(=O)(=O)c2ccccc21,2.4
O=[N+]([O-])C1=Cc2ccccc2OC1c1ccccc1Cl (configuration not stated),2.5
CCOC(=O)NC(=S)NCCCn1ccnc1,0.28
Cc1ccc(C(=O)NC(=O)c2ccccc2O)cc1,-0.87
CCOC(=O)C1=C(C)N(c2ccc(F)cc2)C(=O)C1CC(=O)Nc1ccc(F)cc1 (configuration not stated),-1.5
Cc1cc(C)c2c(=O)c(/C=C3/SC(=S)N(c4ccc(F)cc4)C3=O)coc2c1,5.5*
N/C(CS(=O)(=O)Cc1ccco1)=N\O,4.5*
CCCCSC1=C(C#N)C(=O)NC(c2ccc(OC)c(OC)c2)S1 (configuration not stated),3.4*
COc1ccccc1N1C(=O)CC(Nc2ccc(N(C)C)cc2)C1=O (configuration not stated),-1.8
N#CCCOCC1CCN(Cc2ccccc2)CC1,0.38
CN(C)CCCNCC(O)Cn1c2ccc(Cl)cc2c2cc(Cl)ccc21 (configuration not stated),-0.26
CCCCn1c2ccccc2c2nc3cc(OC)c(OC)cc3nc21,1
O=C(NC1CCSC1=O)c1cccc(C(=O)NC2CCSC2=O)c1 (configuration not stated),3*
